Measurements from PubChem BioAssay (NCATS).
Several values for one entry are separate records, joined by “and”; a condition that tells them apart may be missing. Equal values may be shown once. Records with an inconclusive call do not appear. Activity calls are given as the source filed them. Calls come from the whole dose curve; as a rule, active = well fitted curve in the direction sought with a large enough effect; inconclusive = small, poorly fitted or top-dose-only effect, or another doubt; inactive = no such curve, though single readings can be large; an effect the other way counts as inactive or inconclusive.

Experiments:
[1] = Viability qHTS for spleen associated tyrosine kinase inhibitor (SYKi) naive MV4-11 cells (AID 1963823); note: nearly all actives have a fitted effect of over 40% in size
In short: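 SYK inhibitor-naive MV4-11 cells, 500 per well, exposed to compounds for 72 hr at 37 C, 5% CO2. Viability read as CellTiter-Glo luminescence after 10 min at room temperature.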

[2] = Viability qHTS for spleen associated tyrosine kinase inhibitor (SYKi) drug resistant MV4-11 cells (AID 1963824); note: nearly all actives have a fitted effect of over 35% in size
In short: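 SYK inhibitor-resistant MV4-11 AML cells, 500 per well, added to predispensed compounds and incubated 72 hr at 37 C, 5% CO2. Viability measured by CellTiter-Glo luminescence after 10 min at room temperature.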

[3] = Quantitative highthroughput screen to assess conditional lethalithy of NOMO1 cells grown in RPMI1640 with untreated serum (RPMI+s) (AID 1963876); note: nearly all actives have a fitted effect of over 35% in size;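 for Viability: 100% = DMSO wells and 0% = empty wells without cells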
In short: (§1)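 Each medium arm—HPLM with 10% dialyzed FBS, or RPMI1640 with 5 mM glucose and 10% untreated or dialyzed FBS—was screened against an 11-point, 3-fold compound titration for 48 h at 37 °C, with CellTiter-Glo luminescence as endpoint.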

[4] = Quantitative highthroughput screen to assess conditional lethalithy of NOMO1 cells grown in RPMI1640 with dialyzed fetal bovine serum (RPMI+ds) (AID 1963877); note: nearly all actives have a fitted effect of over 30% in size;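 for Viability: series mostly up to about 46 µM; 100% = DMSO control wells and 0% = empty wells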
In short: as §1

[5] = Quantitative highthroughput screen to assess conditional lethalithy of NOMO1 cells grown in Human Plasma-Like Medium with dialyzed fetal bovine serum (HPLM+ds) (AID 1963878); note: nearly all actives have a fitted effect of over 35% in size;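 for Viability: 100% = DMSO wells and 0% = empty wells on each plate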
In short: as §1

[6] = Quantitative highthroughput screen to assess conditional lethalithy of P12 Ichikawa cells grown in Human Plasma-Like Medium with dialyzed fetal bovine serum (HPLM+ds) (AID 1963879); details: Potency: viability; note: nearly all actives have a fitted effect of over 35% in size; for Viability: series mostly up to about 46 µM
In short: as §1

[7] = Quantitative highthroughput screen to assess conditional lethalithy of P12 Ichikawa cells grown in RPMI1640 with dialyzed fetal bovine serum (RPMI+ds) (AID 1963880); details: Potency: P12-Ichikawa viability; note: nearly all actives have a fitted effect of over 35% in size;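 for Viability: 100% = DMSO wells and 0% = empty wells on each plate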
In short: as §1

[8] = Quantitative highthroughput screen to assess conditional lethalithy of P12 Ichikawa cells grown in RPMI1640 with untreated serum (RPMI+s) (AID 1963881); details: Potency: viability; note: nearly all actives have a fitted effect of over 35% in size;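 for Viability: series mostly up to about 46 µM; 100% = DMSO wells and 0% = empty wells without cells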
In short: as §1

[9] = Quantitative highthroughput screen to assess conditional lethalithy of SEM cells grown in RPMI1640 with unreated serum (RPMI+s) (AID 1963883); note: nearly all actives have a fitted effect of over 35% in size;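 for Viability: 100% = DMSO wells and 0% = empty wells without cells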
In short: as §1

[10] = Cellular viability qHTS for adrenocortical cancer (ACC) cell line NCI-H295R (AID 1963990); note: nearly all actives have a fitted effect of over 60% in size;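 for activity change, negative = viability loss: 0% = DMSO only wells and -100% = full killing with cytotoxic reference compound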
In short: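 CellTiter-Glo ATP luminescence, read 48 h after compound addition, measured viability of NCI-H295R adrenocortical cells grown serum-free with ITS. Final concentrations spanned up to 46 uM. Data normalized to DMSO and doxorubicin, fitted for IC50 and maximal response.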

[11] = Cellular viability qHTS for adrenocortical cancer (ACC) cell line SW-13 (AID 1963989); details: SW-13 ACC cells viability, CellTiter-Glo, 48 h; activity (max response): active compounds read low; note: nearly all actives have a fitted effect of over 65% in size;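 for activity (max response): cells grown in serum-free medium with ITS supplement; % is set by controls: 0 for no effect and ±100 for the full control effect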
In short: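 Viability was read as CellTiter-Glo luminescence after 48 h compound treatment (up to 46 uM final) of SW-13 cells grown serum-free; titration curves were fit with a four-parameter logistic model to give IC50 and efficacy.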

[12] = Quantitative highthroughput screen to assess conditional lethalithy of SEM cells grown in Human Plasma-Like Medium with dialyzed fetal bovine serum (HPLM+ds) (AID 1963882); note: nearly all actives have a fitted effect of over 35% in size; for Viability: series mostly up to about 46 µM
In short: as §1

[13] = Quantitative highthroughput screen to assess conditional lethalithy of SEM cells grown in RPMI1640 with dialyzed fetal bovine serum (RPMI+ds) (AID 1963884); note: nearly all actives have a fitted effect of over 35% in size;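 for Viability: series mostly up to about 46 µM; 100% = DMSO control wells and 0% = empty wells without cells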
In short: as §1
Potency is the fitted concentration of half-maximal effect.

CC(C)OC(=O)C(C)(C)Oc1ccc(C(=O)c2ccc(Cl)cc2)cc1
inactive: Potency [1] | Potency [2] | Potency [3] | Potency [4] | Potency [5] | Potency [6] | Potency [7] | Potency [8] | Potency [10]
active: Potency [9] 10.5 µM

COc1cc2nc(N3CCN(C(=O)C4CCCO4)CC3)nc(N)c2cc1OC (stereo not given)
inactive: Potency [1] | Potency [2] | Potency [3] | Potency [4] | Potency [5] | Potency [6] | Potency [7] | Potency [8] | activity (max response) [11] -21%

CN1CCN(Cc2ccc(NC(=O)Nc3ccc(Oc4cc(NC(=O)C5CC5)ncn4)cc3)cc2C(F)(F)F)CC1
active: Potency [3] 0.418 µM | Potency [4] 0.418 µM | Potency [5] 0.372 µM | Potency [6] 0.526 µM | Potency [7] 0.418 µM | Potency [8] 0.469 µM | Potency [12] 0.0209 µM | Potency [13] 0.0083 µM | Potency [11] 0.316 µM | Potency [10] 1.26 µM
inactive: Potency [1] | Potency [2]

COc1ccc2cccc(CCNC(C)=O)c2c1
inactive: Potency [1] | Potency [2] | Potency [3] | Potency [4] | Potency [5] | Potency [6] | Potency [7] | Potency [8] | activity (max response) [11] 13%

CN1c2ccccc2C(=O)N2CCc3c([nH]c4ccccc34)C21 (stereo not given)
active: Potency [1] 1.64 µM | Potency [2] 1.16 µM | Potency [11] 2.24 µM | Potency [10] 1.78 µM
inactive: Potency [3] | Potency [4] | Potency [5] | Potency [6] | Potency [7] | Potency [8] | Potency [9] | Potency [13]

CN1C(=O)C(Cc2c[nH]c3ccccc23)NC1=S (stereo not given)
active: Potency [2] 8.33 µM
inactive: Potency [1] | Potency [3] | Potency [4] | Potency [5] | Potency [6] | Potency [7] | Potency [8] | activity (max response) [11] 7.04%

COc1ccc(-c2nc3ccc(C4=NNC(=O)CC4C)cc3[nH]2)cc1 (stereo not given)
active: Potency [1] 18.6 µM | Potency [2] 11.8 µM | Potency [11] 18.4 µM and 20 µM | Potency [10] 6.51 µM and 14.1 µM
inactive: Potency [3] | Potency [4] | Potency [5] | Potency [6] | Potency [7] | Potency [8] | Potency [9] | Potency [13]

c1ccc2c(Oc3nc(Nc4ccc(N5CCOCC5)cc4)c4ncn(C5CCCCC5)c4n3)cccc2c1
active: Potency [1] 1.84 µM and 2.35 µM | Potency [2] 1.84 µM and 4.17 µM
inactive: Potency [3] | Potency [4] | Potency [5] | Potency [6] | Potency [7] | Potency [8] | activity (max response) [11] -10% | Potency [10]

Cc1ccc(C(=O)Nc2cccc(C(F)(F)F)c2)cc1Nc1nc(-c2cccnc2)nc2c1cnn2C
inactive: Potency [3] | Potency [4] | Potency [5] | Potency [6] | Potency [7] | Potency [8]
active: Potency [1] 8.33 µM | Potency [2] 6.61 µM | Potency [11] 2.51 µM | Potency [10] 3.16 µM

O=C(CCCCCCC(=O)Nc1ccccc1)NO
active: Potency [1] 1.64 µM and 1.48 µM | Potency [2] 1.3 µM and 1.18 µM | Potency [3] 14.8 µM | Potency [4] 16.6 µM | Potency [5] 10.5 µM | Potency [6] 4.18 µM | Potency [7] 3.32 µM | Potency [8] 3.32 µM | Potency [9] 3.72 µM | Potency [13] 3.32 µM | Potency [11] 4.11 µM and 3.16 µM | Potency [10] 820 nM and 1 µM

CCCn1c(=O)c2[nH]c(C34CC5CC3C[C@@H](C5)C4)nc2n(CCC)c1=O
active: Potency [1] 18.6 µM | Potency [2] 16.6 µM
inactive: Potency [3] | Potency [4] | Potency [5] | Potency [6] | Potency [7] | Potency [8] | Potency [12] | activity (max response) [11] -4.88% | Potency [10]

Cc1n[nH]c(C)c1Cc1sc2c(c1C(=O)N1C[C@H](O)CO1)c(=O)n(C)c(=O)n2CC(C)C
inactive: Potency [1] | Potency [2] | Potency [3] | Potency [4] | Potency [5] | Potency [6] | Potency [7] | Potency [8] | Potency [13] | activity (max response) [11] 15%

CC1=CC(=O)c2ccccc2C1=O
active: Potency [1] 7.42 µM | Potency [2] 4.68 µM | Potency [12] 16.6 µM
inactive: Potency [3] | Potency [4] | Potency [5] | Potency [6] | Potency [7] | Potency [8] | activity (max response) [11] 13.5% | Potency [10]

CCCCCN(C)CCC(O)(P(=O)(O)O)P(=O)(O)O
inactive: viability (% of control) [1] 73% [at 4.97 µM] | viability, % of control [2] 78.4% [at 4.97 µM] | Potency [3] | Potency [4] | Potency [5] | Potency [6] | Potency [7] | Potency [8] | Potency [13] | activity (max response) [11] -15.6% | activity change, negative = viability loss [10] -3.37% [at 3.81 µM]

CCc1cc(C(N)=S)ccn1
active: Potency [6] 14.8 µM | Potency [7] 8.33 µM | Potency [9] 8.33 µM | Potency [13] 7.43 µM
inactive: Potency [1] | Potency [2] | Potency [3] | Potency [4] | Potency [5] | Potency [8] | activity (max response) [11] 3.73% and -4.72% | Potency [10]

CCn1c(C(=O)N(C2CC2)C2CC2)cc2c3c(ncn3C)c(Nc3cc(C)n(C)n3)nc21
inactive: Potency [3] | Potency [4] | Potency [5] | Potency [6] | Potency [7] | Potency [8] | activity (max response) [11] -6.84%
active: Potency [1] 1.03 µM and 1.48 µM | Potency [2] 2.31 µM and 3.72 µM | Potency [9] 20.9 µM
